Assay [1] can be described thus: small molecules captured by biotinylated probe aFSTL3 – biochemical, small-molecule microarray, fluorescence 635/667, stem cell growth factor project, primary screen (AID 1064).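 Also: measures binding of the biotinylated anti-FSTL3 antibody to printed compounds.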 The note with it: higher = more signal.
A short description of assay [2]: binders from COS7 lysate, DM2A8 probe, primary screen, torsin A project, cell lysate, small-molecule microarray, fluorescence 635/667 (AID 1065). The note with it: higher = more signal, COS7 lysate expressing mutant human TOR1A.
Assay [3] is described as follows: small molecules captured by biotinylated probe aFGF2 – biochemical, small-molecule microarray, fluorescence 635/667, stem cell growth factor project, primary screen (AID 1067).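 Also: measures binding of biotinylated aFGF2 protein to printed compounds on slides; z-score merges feature fluorescence and signal-to-noise across triplicate slides.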 The note with it: higher = more signal.
A short description of assay [4]: small molecules captured by biotinylated probe aFGF10 – biochemical, small-molecule microarray, fluorescence 635/667, stem cell growth factor project, primary screen (AID 1071).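 Also: score merges 667 nm spot intensity and signal to noise from triplicate slides.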 The note with it: higher = more signal.
Assay [5] deals with Neurogenic locus notch homolog protein 2 (Homo sapiens) (UniProt Q04721). The assay is described as follows: small molecules binding Notch2 protein – biochemical, small-molecule microarray, 635 nm fluorescence, stem cell growth factors, primary screen (AID 1073). As to conditions: higher = more signal.
Sequence of Neurogenic locus notch homolog protein 2 (Homo sapiens) (Q04721 whole entry, looked up, canonical isoform): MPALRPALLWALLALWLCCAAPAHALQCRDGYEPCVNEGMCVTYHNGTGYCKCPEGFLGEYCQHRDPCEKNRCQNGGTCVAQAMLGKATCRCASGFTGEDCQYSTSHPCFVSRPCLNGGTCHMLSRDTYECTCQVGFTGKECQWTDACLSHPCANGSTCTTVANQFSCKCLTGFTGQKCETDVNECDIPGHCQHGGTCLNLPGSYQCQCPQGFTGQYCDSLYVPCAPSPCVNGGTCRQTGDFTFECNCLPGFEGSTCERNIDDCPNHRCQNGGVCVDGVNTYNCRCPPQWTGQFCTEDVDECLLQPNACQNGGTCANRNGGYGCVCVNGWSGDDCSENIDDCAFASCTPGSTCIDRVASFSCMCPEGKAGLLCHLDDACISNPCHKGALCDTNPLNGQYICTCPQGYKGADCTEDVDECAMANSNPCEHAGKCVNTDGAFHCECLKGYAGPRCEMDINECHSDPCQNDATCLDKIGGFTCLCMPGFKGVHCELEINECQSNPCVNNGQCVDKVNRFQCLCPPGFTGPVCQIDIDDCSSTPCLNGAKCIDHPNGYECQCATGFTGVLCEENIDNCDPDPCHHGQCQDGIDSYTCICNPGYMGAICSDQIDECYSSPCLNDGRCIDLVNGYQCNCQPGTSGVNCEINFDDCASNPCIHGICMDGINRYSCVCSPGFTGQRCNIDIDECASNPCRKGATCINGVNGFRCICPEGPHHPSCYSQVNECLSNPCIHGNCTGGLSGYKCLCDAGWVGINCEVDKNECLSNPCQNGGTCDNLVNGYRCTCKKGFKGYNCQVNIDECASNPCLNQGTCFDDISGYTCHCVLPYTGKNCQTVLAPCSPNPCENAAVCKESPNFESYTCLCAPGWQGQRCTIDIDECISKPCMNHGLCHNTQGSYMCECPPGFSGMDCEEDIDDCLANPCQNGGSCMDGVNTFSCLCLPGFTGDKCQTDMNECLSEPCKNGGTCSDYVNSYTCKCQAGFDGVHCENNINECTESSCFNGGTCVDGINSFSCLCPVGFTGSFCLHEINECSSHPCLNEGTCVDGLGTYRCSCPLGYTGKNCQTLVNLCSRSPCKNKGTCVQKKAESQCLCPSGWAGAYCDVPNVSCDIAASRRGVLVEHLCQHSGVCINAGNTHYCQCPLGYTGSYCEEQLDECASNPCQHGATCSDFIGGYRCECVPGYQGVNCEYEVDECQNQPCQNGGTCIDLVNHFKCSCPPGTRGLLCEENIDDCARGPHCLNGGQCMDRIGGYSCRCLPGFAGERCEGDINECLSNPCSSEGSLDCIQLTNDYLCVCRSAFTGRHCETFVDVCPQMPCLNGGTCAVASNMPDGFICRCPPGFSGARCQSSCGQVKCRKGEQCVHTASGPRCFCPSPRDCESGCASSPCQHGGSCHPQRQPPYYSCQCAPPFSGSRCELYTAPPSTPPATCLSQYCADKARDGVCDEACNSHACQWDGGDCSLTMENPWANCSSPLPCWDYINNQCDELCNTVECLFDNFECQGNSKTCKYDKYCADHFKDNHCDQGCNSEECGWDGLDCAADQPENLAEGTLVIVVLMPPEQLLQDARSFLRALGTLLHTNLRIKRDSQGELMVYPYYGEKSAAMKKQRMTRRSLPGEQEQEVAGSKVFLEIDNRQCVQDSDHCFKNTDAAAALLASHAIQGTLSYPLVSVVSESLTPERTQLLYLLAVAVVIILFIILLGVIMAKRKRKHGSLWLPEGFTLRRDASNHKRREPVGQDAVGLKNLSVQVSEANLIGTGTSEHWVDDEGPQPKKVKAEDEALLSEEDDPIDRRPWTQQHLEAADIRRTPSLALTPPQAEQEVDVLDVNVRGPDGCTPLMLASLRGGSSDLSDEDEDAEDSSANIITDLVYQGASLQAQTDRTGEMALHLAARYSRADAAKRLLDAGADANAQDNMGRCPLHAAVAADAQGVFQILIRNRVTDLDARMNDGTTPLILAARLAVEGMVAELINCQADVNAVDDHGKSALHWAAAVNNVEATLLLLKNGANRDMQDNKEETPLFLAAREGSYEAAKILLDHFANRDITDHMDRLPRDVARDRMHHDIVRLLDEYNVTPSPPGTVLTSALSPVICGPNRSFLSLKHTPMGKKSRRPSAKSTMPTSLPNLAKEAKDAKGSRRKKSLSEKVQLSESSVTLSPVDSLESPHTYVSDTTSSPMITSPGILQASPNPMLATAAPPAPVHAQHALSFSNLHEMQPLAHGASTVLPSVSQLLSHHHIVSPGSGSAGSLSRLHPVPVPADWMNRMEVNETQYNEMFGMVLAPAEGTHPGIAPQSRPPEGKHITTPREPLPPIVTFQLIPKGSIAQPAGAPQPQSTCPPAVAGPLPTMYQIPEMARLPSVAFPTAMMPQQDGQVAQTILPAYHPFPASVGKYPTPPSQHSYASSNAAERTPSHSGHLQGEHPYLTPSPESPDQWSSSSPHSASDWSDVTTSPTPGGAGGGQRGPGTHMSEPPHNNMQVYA
Assay [6] addresses Pro-neuregulin-1, membrane-bound isoform (Homo sapiens) (UniProt Q02297). Put plainly: small molecules binding neuregulin-1 protein – biochemical, small-molecule microarray, fluorescence 635/667, psychiatric disease protein project, primary screen (AID 1075).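 Also: score combines 667 nm spot fluorescence with signal to noise.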 As to conditions: NRG1 binding, 635 nm fluorescence, higher = more signal.
Assay [7] has as its system Neuregulin-1 EGF-like domain. Put plainly: small molecules binding NRG1 EGF domain – biochemical, small-molecule microarray, 635 nm fluorescence, primary screen (AID 1081).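 Also: binding of the protein to compounds printed on small-molecule microarray slides.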 As to conditions: higher = more signal.
Assay [8] is described as follows: FRG1 expression reporter modulators in myotubes – cell-based, C2C12 myotubes, firefly/Renilla luciferase, luminescence, FRG1 inhibition for FSHD, primary screen (AID 1084). The note with it: FRG1 promoter luciferase, higher = more signal, called active from +8 up or from −8 down.
Assay [9] in a line: small molecules captured by biotinylated probe aFST – biochemical, small-molecule microarray, fluorescence 635/667, stem cell growth factor project, primary screen (AID 1086).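 Also: score merges 667 nm fluorescence with signal-to-noise of each printed compound spot.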 As to conditions: higher = more signal.
Assay [10] in a line: binders of probe aHhip on microarray, primary screen, stem cell growth factor project, biochemical, small-molecule microarray, fluorescence 635/667 (AID 1087).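 Also: score merges spot fluorescence at 667nm with spot signal to noise ratio.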 As to conditions: higher = more signal.
The test system of assay [11] is PRMT1 (protein arginine N-methyltransferase 1). The assay is described as follows: small molecules binding arginine methyltransferase PRMT1 – biochemical, small-molecule microarray, 635 nm fluorescence, primary screen (AID 1088).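 Also: binding of Prmt1 protein to compounds spotted on small-molecule microarray slides.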 As to conditions: higher = more signal.
Assay [12] in a line: growth effects on S. cerevisiae YJM789 – YJM789 clinical isolate, OD600, 24 h, basal, primary screen (AID 1089).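 Also: growth of clinical yeast isolate S. cerevisiae YJM 789 seeded 1000 cells per well; test concentration not given here.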 As to conditions: higher = more signal, called active from +8 up or from −8 down.
Assay [13] in a line: S. pombe growth modifiers, basal conditions – strain 972, OD600, 24 h, no modulator, primary screen (AID 1090).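 Also: basal condition with compound alone and no growth modifier present; test concentration not given here.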 The note with it: S. pombe 972 growth, higher = more signal, called active from +8 up or from −8 down.
Assay [14] is described as follows: budding yeast growth modifiers under rapamycin – strain BY4716, OD600, 96 h, primary screen (AID 1091). Also: test concentration not given here. As to conditions: S. cerevisiae BY4716 + rapamycin, higher = more signal, called active from +8 up or from −8 down.
In assay [15] the target is Torsin-1A-interacting protein 2 (Homo sapiens) (UniProt Q8NFQ8). The assay is described as follows: small molecules binding lysate-expressed LULL1 – cell lysate, human LULL1 lysate, 635/667 nm fluorescence, primary screen (AID 1092).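 Also: probe is lysate of COS7 cells overexpressing human LULL1; score merges per-feature 667 nm fluorescence with signal-to-noise.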 As to conditions: small-molecule microarray, hLULL1 lysate binding, 635 nm fluorescence; higher = more signal.
Sequence of Torsin-1A-interacting protein 2 (Homo sapiens) (Q8NFQ8 whole entry, looked up): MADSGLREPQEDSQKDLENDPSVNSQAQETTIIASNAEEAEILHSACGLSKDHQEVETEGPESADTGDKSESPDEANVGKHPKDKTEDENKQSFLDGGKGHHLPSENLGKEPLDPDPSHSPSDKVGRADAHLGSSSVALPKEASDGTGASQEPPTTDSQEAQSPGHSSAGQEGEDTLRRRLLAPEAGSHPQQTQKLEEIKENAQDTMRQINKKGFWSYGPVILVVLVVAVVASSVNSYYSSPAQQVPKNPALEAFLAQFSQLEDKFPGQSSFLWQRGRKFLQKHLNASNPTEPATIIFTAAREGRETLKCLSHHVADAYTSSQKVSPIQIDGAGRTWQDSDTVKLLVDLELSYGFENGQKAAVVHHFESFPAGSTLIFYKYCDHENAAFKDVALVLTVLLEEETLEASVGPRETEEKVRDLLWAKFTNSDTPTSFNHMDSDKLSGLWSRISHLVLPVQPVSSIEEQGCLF
The nature of assay [16]: optical density change of DRC41 E. coli – strain DRC41, OD650, 24 h, E. coli filamentation project, primary screen (AID 1093).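 Also: MC1000 strain lacking acrAB efflux and sulA so SOS filamentation is blocked; test concentration not given here.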 As to conditions: E. coli DRC41 growth, higher = more signal, called active from +8 up or from −8 down.
A short description of assay [17]: probe aLefty2 binding to arrayed compounds – biochemical, biotinylated probe, 635/667 nm fluorescence, primary screen (AID 1094).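 Also: score merges spot fluorescence near 667 nm with spot signal-to-noise ratio.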 As to conditions: small-molecule microarray, higher = more signal.
Assay [18] concerns Noggin (protein binding on small-molecule microarray). Put plainly: small molecules binding Noggin protein – biochemical, 635/667 nm fluorescence, primary screen (AID 1095).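 Also: score merges 667 nm feature fluorescence with signal to noise over triplicate slides.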 As to conditions: 635 nm fluorescence, higher = more signal.
Assay [19] addresses Neurogenic locus notch homolog protein 3 (Homo sapiens) (UniProt Q9UM47). The assay is described as follows: small molecules binding NOTCH3 protein – biochemical, 635/667 nm fluorescence, primary screen (AID 1096). The note with it: small-molecule microarray, 635 nm fluorescence, higher = more signal.
Assay [20] is described as follows: probe aEGFR binding to arrayed compounds – biochemical, biotinylated probe, 635/667 nm fluorescence, primary screen (AID 1097).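 Also: probe is a biotinylated anti-EGFR antibody binding compounds printed on slides; score combines fluorescence near 667 nm and signal to noise of each spot.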 The note with it: small-molecule microarray, higher = more signal.

Calls of active or inactive are those of the source.

Sequence of Pro-neuregulin-1, membrane-bound isoform (Homo sapiens) (Q02297 whole entry, looked up, the tested form may be a part, canonical isoform): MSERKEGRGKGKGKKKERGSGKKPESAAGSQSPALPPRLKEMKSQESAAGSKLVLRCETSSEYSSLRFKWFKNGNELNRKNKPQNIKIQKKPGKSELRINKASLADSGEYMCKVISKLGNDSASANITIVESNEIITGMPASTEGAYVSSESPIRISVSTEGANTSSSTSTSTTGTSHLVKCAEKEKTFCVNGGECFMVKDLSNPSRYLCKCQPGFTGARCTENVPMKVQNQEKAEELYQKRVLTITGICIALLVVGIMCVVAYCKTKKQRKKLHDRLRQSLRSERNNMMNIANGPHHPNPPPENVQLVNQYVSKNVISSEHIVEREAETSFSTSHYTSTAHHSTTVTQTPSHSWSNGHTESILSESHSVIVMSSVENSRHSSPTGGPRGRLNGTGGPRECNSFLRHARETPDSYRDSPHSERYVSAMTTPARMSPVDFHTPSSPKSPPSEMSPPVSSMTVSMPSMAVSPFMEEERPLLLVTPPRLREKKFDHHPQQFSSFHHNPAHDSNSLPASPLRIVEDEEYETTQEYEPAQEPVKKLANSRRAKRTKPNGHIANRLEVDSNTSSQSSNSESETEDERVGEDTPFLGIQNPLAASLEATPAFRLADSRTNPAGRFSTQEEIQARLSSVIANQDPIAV

Take `CC(=O)C1=CCC(c2ccccc2)N(S(=O)(=O)c2ccc(C)cc2)C1` (stereo not given): the composite z-score worked out at 0.174 in assay [1]; 0.453 in assay [2]; 0.0592 in [3]; 0.679 in [4]; 0.691 in assay [5]; 0.628 in assay [6]. The composite z-score was 1.23 in assay [7]; 0.57 in assay [9]; -0.0142 in [10]; 1.53 in assay [11]; 2.6 in assay [15]; -0.0118 in [17]. For the same compound, the composite z-score is 0.229 in assay [18], 0.821 in assay [19] and -0.039 in assay [20]. Also, the z-score in assay [8] is -2.72 (inactive); in assay [12], -1.31 (inactive); in assay [13] it was 0.888 (inactive); in assay [14], 4.92 (inactive); in assay [16], -1.03 (inactive).

Consider `O=C/C=C/c1ccc(Cl)cc1`, for which the composite z-score in [1] is -0.0244; in assay [2], -0.385; in assay [3], 0.0086; in assay [4], 0.439; in [5], -0.885; in [6], -0.476. Further, the composite z-score in assay [7] was 0.651; in assay [9], -0.493; in assay [10], -0.282; in assay [11], -1.24; in assay [15], -1.2; in assay [17], -0.134. The composite z-score in assay [18] was -0.968; in [19], -1.09; in [20], -0.113. For the same compound, the z-score in [8] was -0.678 (inactive); in assay [12], -10.4 (active); in [13], -20.1 (active); in assay [14] it was -2.49 (inactive); in assay [16], -0.767 (inactive).

Take `Cc1ccc(S[C@]2(C(=O)NCc3ccccc3)CC(=O)N(Cc3ccccc3Cl)[C@@H]2c2ccc(CO)cc2I)cc1`: the composite z-score in assay [1] was 0.715; in assay [2], -1.06; in assay [3], -0.104; in assay [4], -0.638; in [5] it was -0.848; in [6], 0.288. Also, the composite z-score in [7] is 0.539; in assay [9], -0.319; in assay [10] it was -0.0645; in assay [11] it was 1.08; in assay [15], 1.65; in [17], 0.114. In addition, the results for the composite z-score in assay [18], in assay [19] and in [20] were -1.07, -0.109 and -0.168, respectively. For the same compound, the z-score in assay [8] is -0.0143 (inactive); in [12], -3.68 (inactive); in assay [13] it was -3.05 (inactive); in assay [14] it was 0.103 (inactive); in [16] it was -0.592 (inactive).

Take `C=CCC(OC(C)=O)[C@@H]1[C@@H](N(Cc2ccc(-c3ccccc3)cc2)C(=O)Cc2ccc(F)cc2)c2cc(OCCCO)ccc2N1C(=O)c1ccc2ccccc2n1` (stereo not given in full): the composite z-score in [1] is -0.12; in assay [2], -0.0608; in [3], 0.0198; in assay [4], -0.372; in [5], 0.0329; in assay [6] it was 0.164. Further, the composite z-score in assay [7] was -0.421; in assay [9], 0.167; in assay [10], 0.0623; in assay [11], -0.0414; in assay [15], 0.208; in assay [17], -0.057. The composite z-score in assay [18] is -0.423; in assay [19], -0.0833; in assay [20] it was 0.44. For the same compound, the z-score in [8] was -0.649 (inactive); in assay [12], -0.583 (inactive); in [13], -0.0387 (inactive); in assay [14], -0.527 (inactive); in [16], 1.47 (inactive).

With `COc1ccc(CCN2C(=O)[C@@]3(Cc4ccccc42)c2ccccc2C(=O)N(Cc2ccccc2Cl)[C@H]3c2ccc(CO)cc2)cc1`, the composite z-score is 0.451 in [1]; -0.73 in assay [2]; -0.0744 in assay [3]; -0.249 in assay [4]; -0.13 in assay [5]; -0.221 in assay [6]. Further, the composite z-score is 0.834 in assay [7]; -0.285 in assay [9]; -0.0994 in [10]; 1.34 in assay [11]; 0.494 in assay [15]; -0.126 in assay [17]. In addition, the composite z-score in assay [18] was -1.05; in assay [19] it was -0.981; in [20], -0.169. The z-score was -0.236 (inactive) in assay [8]; -0.411 (inactive) in assay [12]; -1.51 (inactive) in assay [13]; -1.24 (inactive) in assay [14]; 0.169 (inactive) in assay [16].

These data come from PubChem BioAssay.
